The list is not random: actives were taken first. Their share in the collection is about 3.2%.
PfGluPho inh: PfG6PD enzyme inhibitors, primary screen, biochemical, fluorescence intensity, uHTS. glucose-6-phosphate dehydrogenase-6-phosphogluconolactonase (Plasmodium falciparum 3D7). PfGluPho enzyme, NADPH resazurin-diaphorase fluorescence. inhibition, % at 20 µM. 350,000 compounds, 0.78% hits. AID 504690, 2011;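 active means inhibition reaching at least a set limit at 20 µM in the primary screen, cut at about 59% in these data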
CRFR2-BP ag: agonists of CRF-BP/CRF-R2 complex, primary screen, cell-based, HEK293, calcium dye fluorescence, uHTS | calcium dye fluorescence (FLIPR); percent of saturating CRF peptide response | activation, % at 13.2 µM | 350,000 compounds, 0.46% hits;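 active means activation of at least 50%, plus an integration ratio under a set limit after plate pattern correction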
FAS-TE inh: FAS thioesterase domain inhibitors, primary screen, biochemical, fluorescence intensity, uHTS; Fatty acid synthase (Homo sapiens), P49327; recombinant FAS-TE, OMFH fluorogenic substrate, fluorescence endpoint; inhibition, % at 15 µM; 360,000 compounds, 0.67% hits;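 active means compounds whose normalised, plate-corrected inhibition of enzyme fluorescence in the single-dose primary screen is 50% or more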
CRFR2-BP antag: antagonists of CRF-BP/CRF-R2 complex, primary screen, cell-based, HEK293, calcium dye fluorescence, uHTS; CRF-induced calcium fluorescence; AID 588475, 2011; inhibition, % at 11.8 µM; 350,000 compounds, 0.59% hits;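 active means inhibition of the ligand-induced calcium signal above about 50% at the single tested concentration, limit read from the data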
aDG glyco act: activators of alpha-DG glycosylation, primary screen, uHTS, Pro5-aDG cells, AlphaScreen; AID 624168, 2012; activation, % at 10 µM; alpha-DG glycosylation AlphaScreen (IIH6); 0% Pro5, 100% B10-LARGE cell signal; 360,000 compounds, 0.22% hits;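 active means activation of at least 8% versus controls, or a plate z-score of at least 8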;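 further: Pro5 are CHO cells carrying HIG-tagged alpha-DG that lacks glycosylation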
Cardio protect: cardioprotection against H2O2-induced cell death, primary screen, uHTS, H9c2 cells, ATPLite luminescence. 360,000 compounds, 0.63% hits. protection from H2O2 cell death, % at 20 µM. H9c2 cardiomyocytes, H2O2 injury protection, 2 h. AID 588492, 2011;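 active means compounds giving at least 50% protection of heart cells from peroxide-induced death in the single-dose screen, raw or plate-pattern-corrected value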
Numbers stand for hits; n = inactive; x = not tested or not shown; ! = a repeat was not active.

SMILES	PfGluPho inh	CRFR2-BP ag	FAS-TE inh	CRFR2-BP antag	aDG glyco act	Cardio protect
COc1ccccc1C/C(N)=N/OC(=O)COc1ccc(C)cc1C	n	n	n	54.0	n	n
COCC(=O)N1CCC(n2nccc2NC(=O)c2ccccc2OC)CC1	n	n	n	n	n	n
CCN1/C(=C/c2ccc3cc(C)ccc3[n+]2CC)Sc2ccccc21	n	154.7	n	n	n	n
CCCCCCSc1ccc([C@H]2N[C@@](Cc3ccccc3)(C(=O)OC)[C@H]3C(=O)N(C)C(=O)[C@@H]23)cc1	n	n	n	n	n	77.4
Cc1ccc(S(=O)(=O)N(C)C)cc1NC(=O)COC(=O)CCC(=O)c1cccs1	n	n	n	n	n	n
COc1c(Cl)cc(-c2noc(C)c2C(=O)NCc2ccc3c(c2)OCO3)cc1Cl	n	71	n	n	n	n
COc1ccc(CN2C(=O)C(Cc3ccccc3)Nc3ncnc(N4CCN(c5ccccc5)CC4)c32)cc1 (stereo unspecified)	n	n	n	n	n	n
CCCn1c(NC(=O)c2ccc(Cl)c(S(=O)(=O)N3CCCC3)c2)nc2ccccc21	n	n	n	n	n	61.3
O=C(Nc1ccc(N2CCN(C(=O)c3ccc(Cl)cc3)CC2)cc1)c1ccc2c(c1)OCCO2	n	n	n	n	4.0	n
COc1ccc(-n2c(=S)[nH]c3sc(-c4ccccc4)cc3c2=O)c(OC)c1	n	n	n	n	n	n
CN(C(=O)CSc1nnc(-c2ccco2)n1C)C1CCCCC1	n	n	n	n	n	n
CC(=O)NNC(=O)c1[nH]c2ccc(Br)cc2c1-c1ccccc1	n	n	n	n	n	n
O=C(COC(=O)c1ccc([N+](=O)[O-])s1)Nc1ccc(Cl)cn1	n	n	n	n	n	55
O=C(Nc1ccn(CCCNCc2ccc3c(c2)OCO3)c(=O)n1)OCc1ccccc1	n	n	n	110.3	n	n
CC(C)CNCC1OCc2ccccc2CO1	n	n	n	n	n	n
CCOc1ccccc1NC1=C(Cl)C(=O)N(c2ccccc2)C1=O	n	n	n	n	n	n
C=CCn1cc(C(=O)OCC)c(=O)c2cc(F)c(F)cc21	n	n	n	n	n	n
COc1cc2c(cc1OC)/C(=C/C(=O)c1ccc(OC)c([N+](=O)[O-])c1)NCC2	n	n	n	56.9	n	n
Cc1ccc(Nc2ccc(C(=O)O)cc2N)cc1	n	n	x	55.8	x	x
N=c1c(S(=O)(=O)c2ccc(Br)cc2)cc2c(=O)n3ccccc3nc2n1C1CCCCC1	n	n	n	n	n	n
CC(=O)c1cccc(NC(=O)Nc2ccc3c(c2)N(C)C(=O)CS3)c1	n	n	n	n	n	52.1
N#Cc1ccc(S(=O)(=O)N2CCN(C(=O)[C@@H]3CCCN3C(=O)c3cccs3)CC2)cc1	n	n	n	79	n	n
O=C(/C=C/[C@H]1O[C@@H](n2ccc(=O)[nH]c2=O)[C@H](O)[C@@H]1O)NCCN1CCOCC1	x	x	n	x	n	n
N#C/C(=C\C=C\c1ccccc1[N+](=O)[O-])C(=O)NC1CCCCC1	n	n	n	n	n	n
Cc1ccc(C(=O)Nc2cccc(C(F)(F)F)c2)cc1NC(=O)c1csc(-c2ccncc2)n1	n	n	n	n	n	55!
SMILES	PfGluPho inh	CRFR2-BP ag	FAS-TE inh	CRFR2-BP antag	aDG glyco act	Cardio protect
COc1cccc(/C=N/NC(=O)CSCC(=O)Nc2ccccc2)c1O	n	n	n	n	n	55
O=C(Nc1nnc(C2CC2)s1)c1ccc(S(=O)(=O)c2ccccc2)cc1	n	n	n	n	n	n
CCOC(=O)C(CCCCOc1ccc([N+](=O)[O-])cc1)C(=O)OCC	n	n	n	61.6	n	n
Cc1cc(C(=O)N2CCN(c3ccc([N+](=O)[O-])cc3)CC2)co1	n	n	n	59.1	n	n
CC(=O)N1CCN(C(=S)c2ccc(-c3ccc(Cl)cc3)o2)CC1	62.0	n	n	n	n	n
O=S(=O)(c1ccccc1)N1CCN(c2nnc(-c3ccccc3)c3ccccc23)CC1	n	n	n	n	n	n
O=C(NCCCO)/C(=C\c1ccco1)NC(=O)c1ccco1	n	n	n	n	n	n
Cc1ccccc1C(=O)NNC(=S)NC(=O)c1ccc(Cl)cc1Cl	n	158	n	n	n	n
CC(=O)NC(C)c1cc(Cl)c2cccnc2c1O (stereo unspecified)	n	n	n	n	n	57.6
COC(=O)N1C(=O)[C@@](Cc2ccccc2)(c2ccccc2)N1C(=O)OC	n	n	n	n	n	n
CC1=C/C(=C\C=C(C#N)C#N)N(C)c2ccccc21	n	n	n	n	n	n
CC1(C)CC(=O)C2=C(C1)OC(/N=C/N1CCCC1)=C(C#N)C2c1ccccc1 (stereo unspecified)	n	n	n	103.5	n	n
CCC(C)(O)c1[nH]c2ccc(C(=O)OC)cc2c1C (stereo unspecified)	n	n	n	n	n	n
c1ccc(Cn2nnnc2C(c2ccccc2)N2CCN(c3nc4ccccc4s3)CC2)cc1 (stereo unspecified)	n	n	n	n	n	n
CN(CCOC(=O)C1c2ccccc2Oc2ccccc21)C(C)(C)C	n	n	n	50.4	n	n
CCOc1ccc(NS(=O)(=O)c2ccc(C(=O)NCC3(N4CCCCC4)CCCCC3)cc2)cc1	n	61.9	n	n	n	n
COc1cccc(/C=N/Nc2nc3ccccc3n3cnnc23)c1	n	n	n	n	n	56.6
CN1Cc2c(N3CCOCC3)nc(SCc3ccccc3)c(C#N)c2CC1(C)C	n	64.0	n	n	n	n
C[C@H](NC(N)=O)C(=O)Nc1ccc2c(c1)OCO2	n	n	n	n	n	n
C/C(=N/NC(=O)c1cccc(N2CCCC2=O)c1)c1ccncc1	n	n	n	n	n	n
COc1ccc(CNC(=O)CN(Cc2ccco2)C(=O)CCC(=O)Nc2ccccn2)cc1	n	n	n	n	n	n
C1=C(c2ccccc2)CCN(c2nc3ccccc3n3cnnc23)C1	n	n	n	n	n	66.8
O=C(Nc1scc(-c2ccc(Br)cc2)c1C(=O)O)c1ccccc1F	n	n	n	56.4	n	n
CC1CCN(S(=O)(=O)c2ccc3c(c2)NC(=O)CS3)CC1	n	n	n	62.8	n	n
CCOC(=O)c1ccc(NC(=S)Nc2ccc(C)cc2)cc1	n	n	n	n	n	n
Cc1nn(-c2ccccc2)c(Cl)c1CN(C(=O)CCl)c1ccc(Cl)cc1	n	n	n	78	n	n

Compound activity (PubChem BioAssay)
